Measurements published in the supplement of paper PMC8728848.
The sample as a whole holds a higher share of the strongest signals than the screen did.

Key:
Assay in all cases: glycan array binding signal (z-score within array); higher = stronger binding
Conditions in all cases: glycan notation: IUPAC condensed, linker removed
[1] = target: Fuc(a1-2)Gal(b1-3)GlcNAc(b1-2)Man(a1-3)[Fuc(a1-2)Gal(b1-3)GlcNAc(b1-2)Man(a1-6)]Man(b1-4)GlcNAc(b1-4)GlcNAc
Summary of the method: (§1)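 The Consortium for Functional Glycomics database supplied 3228 glycan arrays, of which those lacking an available protein sequence were dropped. The binding signal, a within-array Z-score, was averaged across arrays of the same protein sequence and across linkers. Negative scores can be read as non-binding.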

[2] = target: Fuc(a1-2)Gal(b1-3)GlcNAc(b1-3)[Fuc(a1-3)[Gal(b1-4)]GlcNAc(b1-6)]Gal(b1-4)Glc
Summary of the method: as §1

[3] = target: Fuc(a1-2)Gal(b1-3)GlcNAc(b1-3)[Gal(b1-4)GlcNAc(b1-6)]Gal(b1-4)Glc
Summary of the method: as §1

Fuc(a1-2)[Gal(a1-3)]Gal = target: Fuc(a1-2)[Gal(a1-3)]Gal
Summary of the method: as §1

[4] = target: Fuc(a1-2)[Gal(a1-3)]Gal(b1-4)[Fuc(a1-3)]Glc
Summary of the method: as §1

[5] = target: Fuc(a1-2)[GalNAc(a1-3)]Gal(b1-4)GlcNAc
Summary of the method: as §1

[6] = target: Fuc(a1-2)[GalNAc(a1-3)]Gal(b1-4)GlcNAc(b1-3)Gal(b1-4)GlcNAc
Summary of the method: as §1

[7] = target: Fuc(a1-3)[Gal(b1-4)]GlcNAc(b1-2)Man(a1-3)[Fuc(a1-3)[Gal(b1-4)]GlcNAc(b1-2)Man(a1-6)]Man(b1-4)GlcNAc(b1-4)GlcNAc
Summary of the method: as §1

[8] = target: Gal(a1-4)Gal(b1-4)GlcNAc(b1-2)Man(a1-3)[Gal(a1-4)Gal(b1-4)GlcNAc(b1-2)Man(a1-6)]Man(b1-4)GlcNAc(b1-4)GlcNAc
Summary of the method: as §1

Gal(b1-3)GlcNAc = target: Gal(b1-3)GlcNAc
Summary of the method: as §1

[9] = target: Gal(b1-3)GlcNAc(b1-3)Gal(b1-3)GlcNAc
Summary of the method: as §1

[10] = target: Gal(b1-3)GlcNAc(b1-3)Gal(b1-4)GlcNAc
Summary of the method: as §1

[11] = target: Gal(b1-3)[Fuc(a1-4)]GlcNAc(b1-3)Gal(b1-3)[Fuc(a1-4)]GlcNAc
Summary of the method: as §1

[12] = target: Gal(b1-4)GlcNAc(b1-2)Man(a1-6)[GlcNAc(b1-2)Man(a1-3)]Man(b1-4)GlcNAc(b1-4)GlcNAc
Summary of the method: as §1

[13] = target: Gal(b1-4)GlcNAc(b1-3)[Gal(b1-4)GlcNAc(b1-6)]GalNAc
Summary of the method: as §1

Gal6S(b1-3)GlcNAc = target: Gal6S(b1-3)GlcNAc
Summary of the method: as §1

[14] = target: GalNAc(a1-3)GalNAc(a1-3)Gal(a1-4)Gal(b1-4)GlcNAc
Summary of the method: as §1

Glc(b1-4)Glc = target: Glc(b1-4)Glc
Summary of the method: as §1

GlcA(b1-3)Gal = target: GlcA(b1-3)Gal
Summary of the method: as §1

[15] = target: GlcNAc(a1-3)Gal(b1-4)GlcNAc
Summary of the method: as §1

[16] = target: GlcNAc(b1-2)Man(a1-3)[GlcNAc(b1-2)Man(a1-6)]Man(b1-4)GlcNAc(b1-4)GlcNAc
Summary of the method: as §1

[17] = target: GlcNAc(b1-2)Man(a1-3)[GlcNAc(b1-2)Man(a1-6)]Man(b1-4)GlcNAc(b1-4)[Fuc(a1-6)]GlcNAc
Summary of the method: as §1

[18] = target: GlcNAc(b1-2)Man(a1-3)[GlcNAc(b1-4)][GlcNAc(b1-2)Man(a1-6)]Man(b1-4)GlcNAc(b1-4)GlcNAc
Summary of the method: as §1

[19] = target: GlcNAc(b1-2)[GlcNAc(b1-6)]Man(a1-6)[GlcNAc(b1-2)Man(a1-3)]Man(b1-4)GlcNAc(b1-4)GlcNAc
Summary of the method: as §1

[20] = target: GlcNAc(b1-2)[GlcNAc(b1-6)]Man(a1-6)[GlcNAc(b1-2)Man(a1-3)][GlcNAc(b1-4)]Man(b1-4)GlcNAc(b1-4)GlcNAc
Summary of the method: as §1

GlcNAc(b1-3)Gal = target: GlcNAc(b1-3)Gal
Summary of the method: as §1

GlcNAc3Prop(b1-4)GlcNAc = target: GlcNAc3Prop(b1-4)GlcNAc
Summary of the method: as §1

[21] = target: Man(a1-3)[Man(a1-6)]Man(a1-6)[Man(a1-3)]Man(b1-4)GlcNAc(b1-4)GlcNAc
Summary of the method: as §1

Neu5Ac(a2-3)Gal = target: Neu5Ac(a2-3)Gal
Summary of the method: as §1

[22] = target: Neu5Ac(a2-3)Gal(b1-4)[Fuc(a1-3)]GlcNAc(b1-3)GalNAc
Summary of the method: as §1

[23] = target: Neu5Ac(a2-3)Gal(b1-4)[Fuc(a1-3)]GlcNAc(b1-6)[Neu5Ac(a2-3)Gal(b1-3)]GalNAc
Summary of the method: as §1

Neu5Ac(a2-6)Gal = target: Neu5Ac(a2-6)Gal
Summary of the method: as §1

[24] = target: Neu5Ac(a2-6)Gal(b1-3)GlcNAc(b1-3)[Gal(b1-4)GlcNAc(b1-6)]Gal(b1-4)Glc
Summary of the method: as §1

[25] = target: Neu5Ac(a2-6)Gal(b1-4)GlcNAc(b1-2)Man(a1-6)[GlcNAc(b1-2)Man(a1-3)]Man(b1-4)GlcNAc(b1-4)GlcNAc
Summary of the method: as §1

[26] = target: Neu5Ac(a2-6)Gal(b1-4)GlcNAc(b1-3)Gal(b1-4)GlcNAc(b1-3)Gal(b1-4)GlcNAc
Summary of the method: as §1

[27] = target: Neu5Ac(a2-6)GalNAc(b1-4)GlcNAc
Summary of the method: as §1

[28] = target: Neu5Ac(a2-6)GlcNAc(b1-4)GlcNAc
Summary of the method: as §1

[29] = target: Neu5Ac(a2-8)Neu5Ac(a2-3)Gal(b1-4)Glc
Summary of the method: as §1

[30] = target: Neu5Ac9Ac(a2-6)Gal(b1-4)GlcNAc
Summary of the method: as §1

[31] = target: Neu5Gc(a2-3)Gal(b1-4)GlcNAc
Summary of the method: as §1

B1: LSectin (Mus musculus), Q8BNX1 (protein)
chain: MNTGEYNKLGSAIEEVSRGQLGRWECYKQRLFFLVLALLVATVLWALILSTLLSSASSKLRVLLSHQDLLRTNASEQKMTLSSLKDDIGACRNCCSVTKAQLQTTLAEFKDIQAKLMEQESILKELQERVTQDLAKASRDRENIRSELFQALEAVKRQNSSCEQCPPSWLPFQGSCYYFSETQATWDTAQSYCGGQGAHLVIVRGLNEQGFLSQHTRGRGYWLGLRAVRHLNKIQGYRWVDGASLNFSHWNSGEPNDSRGHEDCIMMLHSGLWNDAPCTNERDGWICEKRSSCY
glycan array binding signal (z-score) [1]: -0.18 | glycan array binding signal (z-score) [2]: -0.187 | glycan array binding signal (z-score) [3]: -0.188 | glycan array binding signal (z-score) (Fuc(a1-2)[Gal(a1-3)]Gal): -0.145 | glycan array binding signal (z-score) [4]: -0.124 | glycan array binding signal (z-score) [5]: -0.176 | glycan array binding signal (z-score) [6]: -0.185 | glycan array binding signal (z-score) [7]: -0.158 | glycan array binding signal (z-score) [8]: -0.18 | glycan array binding signal (z-score) (Gal(b1-3)GlcNAc): -0.132 | glycan array binding signal (z-score) [9]: -0.18 | glycan array binding signal (z-score) [10]: -0.175 | glycan array binding signal (z-score) [11]: -0.172 | glycan array binding signal (z-score) [12]: 4.08 | glycan array binding signal (z-score) [13]: -0.192 | glycan array binding signal (z-score) (Gal6S(b1-3)GlcNAc): -0.188 | glycan array binding signal (z-score) [14]: -0.19 | glycan array binding signal (z-score) (Glc(b1-4)Glc): -0.17 | glycan array binding signal (z-score) (GlcA(b1-3)Gal): -0.169 | glycan array binding signal (z-score) [15]: -0.14 | glycan array binding signal (z-score) [16]: 6.38 | glycan array binding signal (z-score) [17]: 5.47 | glycan array binding signal (z-score) [18]: 7.84 | glycan array binding signal (z-score) [19]: 4.99 | glycan array binding signal (z-score) [20]: 7.22 | glycan array binding signal (z-score) (GlcNAc(b1-3)Gal): -0.164 | glycan array binding signal (z-score) (GlcNAc3Prop(b1-4)GlcNAc): -0.168 | glycan array binding signal (z-score) [21]: -0.172 | glycan array binding signal (z-score) (Neu5Ac(a2-3)Gal): -0.148 | glycan array binding signal (z-score) [22]: -0.154 | glycan array binding signal (z-score) [23]: -0.181 | glycan array binding signal (z-score) (Neu5Ac(a2-6)Gal): -0.118 | glycan array binding signal (z-score) [24]: -0.187 | glycan array binding signal (z-score) [25]: 4.19 | glycan array binding signal (z-score) [26]: -0.182 | glycan array binding signal (z-score) [27]: 3.69 | glycan array binding signal (z-score) [28]: -0.18 | glycan array binding signal (z-score) [29]: -0.158 | glycan array binding signal (z-score) [30]: -0.16 | glycan array binding signal (z-score) [31]: -0.156
